PubChem BioAssay (NCATS)
Inconclusive results are not listed. The source made the active and inactive calls. Calls come from the whole dose curve; as a rule, active = well fitted inhibition curve with a large enough effect; inconclusive = small, poorly fitted or top-dose-only effect; inactive = flat fitted curve, though single readings scatter.

Target: DNA dC->dU-editing enzyme APOBEC-3G (Homo sapiens) (UniProt Q9HC16)
Experiment: qHTS for inhibitors of Vif-A3G interactions: Validation (AID 588379)
Details: Vif-A3G protein interaction assay; series mostly up to 46.1 µM
Summary of the method: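 Yellow fluorescence (Ex 488, Em 500-530) of Vif-coexpressing HeLa A3G-eYFP cells, scanned by Acumen cytometer, reports blocked A3G degradation. Cells plated at 700/well overnight at 37 deg C before compound addition, then a further overnight compound incubation at 37 deg C.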

DNA dC->dU-editing enzyme APOBEC-3G (Homo sapiens), sequence (Q9HC16 whole entry, looked up): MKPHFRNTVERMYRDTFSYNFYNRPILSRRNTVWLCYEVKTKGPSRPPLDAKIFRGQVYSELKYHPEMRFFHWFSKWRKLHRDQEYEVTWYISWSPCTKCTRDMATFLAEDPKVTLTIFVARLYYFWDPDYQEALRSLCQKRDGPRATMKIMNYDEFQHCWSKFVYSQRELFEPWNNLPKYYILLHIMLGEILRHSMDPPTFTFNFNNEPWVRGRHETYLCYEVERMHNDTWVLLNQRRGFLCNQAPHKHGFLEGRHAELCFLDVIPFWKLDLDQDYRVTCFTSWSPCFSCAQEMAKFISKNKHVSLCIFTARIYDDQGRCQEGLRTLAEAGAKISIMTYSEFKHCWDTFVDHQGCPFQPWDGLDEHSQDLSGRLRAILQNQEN

outcome, inactive:
CC1=C(C2=C(C)C(C(C)C)C3=C(C(=O)C(O)C3O)C2O)C(O)C2=C(C(O)C(O)C2=O)C1C(C)C (stereo not drawn)
CC[C@H](C)[C@H](NC(=O)OCC1c2ccccc2-c2ccccc21)C(=O)O
O=c1c(-c2ccc(O[C@@H]3O[C@H](CO)[C@@H](O)[C@H](O)[C@H]3O)cc2)coc2cc(O)cc(O)c12
Nc1ncnc2c1ncn2C1CC(O)C(CO)O1 (stereo not drawn)

Target: Luciferin 4-monooxygenase (Photinus pyralis) (UniProt P08659)
Experiment: Biochemical firefly luciferase enzyme assay for NPC (AID 624030);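 note: purified P. pyralis luciferase at 10 nM with luciferin and ATP substrate; nearly all actives have a fitted effect of over 70% in size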
Details: purified P. pyralis luciferase, luminescence, 5 min; series mostly up to 24.9 µM
Summary of the method: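 Counter-screen for direct inhibition of the luciferase enzyme by approved-drug library compounds, run at 10 nM enzyme in 50 mM Tris acetate (final). Luminescence was read within 5 min of enzyme-buffer addition and normalized to PTC124 versus DMSO (0%).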

Luciferin 4-monooxygenase (Photinus pyralis), sequence (P08659 whole entry, looked up): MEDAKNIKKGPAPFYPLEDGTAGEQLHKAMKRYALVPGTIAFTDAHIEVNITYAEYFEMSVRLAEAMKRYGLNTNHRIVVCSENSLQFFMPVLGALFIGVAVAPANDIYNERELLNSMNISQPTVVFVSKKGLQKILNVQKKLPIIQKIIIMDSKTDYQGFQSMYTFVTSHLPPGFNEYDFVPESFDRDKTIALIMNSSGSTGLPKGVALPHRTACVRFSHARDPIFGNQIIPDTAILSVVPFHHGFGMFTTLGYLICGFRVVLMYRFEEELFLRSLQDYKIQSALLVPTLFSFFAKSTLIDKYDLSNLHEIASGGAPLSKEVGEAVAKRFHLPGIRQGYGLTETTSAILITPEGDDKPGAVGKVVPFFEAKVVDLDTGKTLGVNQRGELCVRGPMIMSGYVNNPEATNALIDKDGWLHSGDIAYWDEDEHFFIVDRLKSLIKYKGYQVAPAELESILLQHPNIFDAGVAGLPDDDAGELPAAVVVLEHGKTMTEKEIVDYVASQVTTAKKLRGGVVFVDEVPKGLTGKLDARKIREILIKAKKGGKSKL

Potency, inactive:
C=CC1=C(C(=O)O)N2C(=O)C(NC(=O)/C(=N\O)c3csc(N)n3)C2SC1 (stereo not drawn)
NCC1O[C@@H](OC2C(N)C[C@H](N)[C@@H](O[C@H]3OC(CO)C(O)C(N)C3O)C2O)C(N)C(O)C1O (stereo partly drawn)
CC1(C)SC2C(NC(=O)C(N)c3ccccc3)C(=O)N2C1C(=O)O (stereo not drawn)
NCC1O[C@@H](O[C@@H]2C(O)[C@H](O[C@H]3OC(CO)C(O)C(N)C3O)[C@@H](N)C[C@H]2N)C(N)C(O)C1O (stereo partly drawn)
